According to PubChem BioAssay (NCATS):
Inconclusive results are not listed. Active and inactive are the calls of the source. Unless noted, calls come from the whole dose curve; as a rule, active = well fitted curve in the direction sought with a large enough effect; inconclusive = small, poorly fitted or top-dose-only effect, or another doubt; inactive = no such curve, though single readings can be large; an effect the other way counts as inactive or inconclusive.

What was measured:
[1] = qHTS Assay for Identifying Gametocytocidal Compounds (AID 743244); note: potency is the fitted concentration of half-maximal effect;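 for max response: % is set by controls: 0 for no effect and ±100 for the full control effect; actives lower the fluorescent signal which means gametocytes are killed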; conditions: P. falciparum 3D7 stage III-V gametocytes, alamarBlue, 72 h; max response: stronger effect = lower value
Method in brief: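 Fluorescence at Ex 525/Em 598 nm, recorded 24 h after alamarBlue addition, reports residual metabolic activity of 3D7 gametocytes (stages III–V) following 72 h compound exposure at 37 °C, 5% CO2.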

[2] = qHTS assay for measurement of the activity of small molecule inhibitors on Zika virus induced Caspase-3 activity in human iPSC derived neural progenitor cells (hNPCs) (AID 1224857); note: % of control where 0% means no effect; nearly all actives have a fitted effect of over 65% in size
Method in brief: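 Zika virus (2 FFU/cell) infection of human iPSC-derived NPCs, 6 h, following 1 h compound preincubation. Read-out: Caspase-Glo 3/7 luminescence.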

[3] = qHTS assay for measurement of the activity of small molecule inhibitors on Zika virus induced Caspase-3 activity in human astrocytoma cells (AID 1224859);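 note: plate controls were ZIKV-infected untreated cells for no effect and uninfected cells for full effect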
Method in brief: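 Caspase activation in ZIKV-infected SNB-19 cells (2 FFU/cell, 6 h) measured by Caspase-Glo 3/7 luminescence after 30 min RT; compound pre-incubated 1 h; normalised to uninfected and infected controls.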

[4] = qHTS assay to identify small molecule inhibitors of chordoma cells - UCH-1 (AID 1259355); note: nearly all actives have a fitted effect of over 55% in size; note: potency is the fitted concentration of half-maximal effect
Method in brief: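 800 cells/well, overnight attach; compounds pinned at 15 concs, then auranofin/camptothecin/doxorubicin/rubitecan/topotecan combo added; 48hr 37 C, 5% CO2; CellTiter-Glo, 30min RT, luminescence.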

[5] = qHTS assay to identify small molecule inhibitors of chordoma cells - UCH-2 (AID 1259356); note: % is set by controls: 0 for no effect and ±100 for the full control effect
[6] = P-glycoprotein substrates identified in KB-8-5-11 adenocarcinoma cell line, qHTS therapeutic library screen (AID 1346987); note: % is set by controls: 0 for no effect and ±100 for the full control effect; nearly all actives have a fitted effect of over 65% in size
Method in brief: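 Compounds are pinned in dose-response onto KB-8-5-11 cells (500 cells/well, colchicine-free medium) and left 72 h at 37 degree C. CellTiter-Glo luminescence then yields AC50 values.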

[7] = qHTS assay for cell viability of HEK293 cells (AID 743288); conditions: ATP luminescence (CellTiter-Glo), 18 h, stronger effect = lower value; note: % is set by controls: 0 for no effect and ±100 for the full control effect; nearly all actives have a fitted effect of over 50% in size
Method in brief: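 ATP luminescence (CellTiter-Glo) reports metabolically competent cell number after parental HEK293 cells, 2,000/well, were treated with DMSO-dissolved compounds for 18 h at 37 C; reagent incubation 30 min, room temperature.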

[8] = qHTS assay for cell viability of the p53RE-bla HCT-116 cell line (AID 743292); note: % is set by controls: 0 for no effect and ±100 for the full control effect; nearly all actives have a fitted effect of over 55% in size
Method in brief: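 HCT-116 p53RE-bla cells seeded 4,000/well; 5 h at 37 C; compound (DMSO) added; 16 h at 37 C; CellTiter-Glo added, 30 min RT; luminescence read.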

[9] = qHTS profiling for inhibitors of Plasmodium falciparum (3D7) proliferation (AID 743322; call rule not given here;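 note: infected erythrocytes exposed to compound for 72 h before lysis; 100% = DMSO vehicle wells and 0% = 0.29 µM artemisinin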); conditions: P. falciparum 3D7 proliferation; at 28.7 µM (top of the series) unless noted
Method in brief: (§1)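 Parasite DNA was quantified by SYBR Green I fluorescence (ex 485, em 535 nm) after overnight lysis in saponin/Triton buffer at room temperature. Cultures at 0.3% parasitemia and 2.5% hematocrit were first exposed to compound for 72 h at 37 C; signals were normalised to artemisinin (0.29 uM) and vehicle wells.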

[10] = qHTS profiling for inhibitors of Plasmodium falciparum (DD2) proliferation (AID 743323; call rule not given here); conditions: lower = more inhibition; at 28.7 µM (top of the series) unless noted
Method in brief: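 Parasite DNA quantified by SYBR Green fluorescence (ex 485, em 535 nm) after saponin/Triton lysis and overnight dark incubation. Cultures: 0.3% parasitemia, 2.5% hematocrit, 72 h, 37 C; data scaled between DMSO and 0.29 uM artemisinin.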

[11] = qHTS profiling for inhibitors of Plasmodium falciparum (HB3) proliferation (AID 743324); conditions: Plasmodium falciparum HB3 blood-stage proliferation; at 28.7 µM (top of the series) unless noted;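 note: 100% = DMSO vehicle wells and 0% = artemisinin-treated control wells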
Method in brief: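 SYBR Green fluorescence (485 ex/535 em) of lysed cultures, incubated overnight at room temperature in the dark, quantifies parasite DNA. Infected erythrocytes at 0.3% parasitemia and 2.5% hematocrit were exposed 72 h; values normalized to DMSO and 0.29 uM artemisinin controls.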

[12] = qHTS profiling of the MIPE4 collection as inhibitors of Plasmodium falciparum (3D7) proliferation (AID 743344; call rule not given here;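 note: scaled between DMSO vehicle wells and 0.29 µM artemisinin as full inhibition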); conditions: P. falciparum 3D7 in erythrocytes, SYBR Green DNA fluorescence, 72 h; at 28.5 µM (top of the series)
Method in brief: as §1

[13] = qHTS profiling of the MIPE4 collection as inhibitors of Plasmodium falciparum (DD2) proliferation (AID 743345; call rule not given here); conditions: P. falciparum Dd2 in erythrocytes, SYBR Green DNA, 72 h; at 28.5 µM (top of the series)
Method in brief: as §1

[14] = qHTS profiling of the MIPE4 collection as inhibitors of Plasmodium falciparum (DD2) proliferation (Rep 2) (AID 743346; call rule not given here); conditions: P. falciparum Dd2 in erythrocytes, SYBR Green DNA, 72 h; at 28.5 µM (top of the series)
Method in brief: as §1

[15] = qHTS profiling of the MIPE4 collection as inhibitors of Plasmodium falciparum (HB3) proliferation (AID 743347; call rule not given here;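 note: plate controls were DMSO vehicle wells for no effect and artemisinin wells for full effect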); conditions: P. falciparum HB3 in erythrocytes, SYBR Green DNA, 72 h; at 28.5 µM (top of the series)
Method in brief: as §1

CCCCCCCCCCC[C@@H](C[C@@H]1OC(=O)[C@H]1CCCCCC)OC(=O)[C@H](CC(C)C)NC=O
inactive: max response [1] -7.75% | Potency [2] | outcome [3] | Potency [4] | Potency [5] | Potency [6]

Cc1c[nH]c2ccccc12
inactive: max response [1] 0.215% | Potency [2] | outcome [3] | Potency [4] | Potency [5] | Potency [6]

CN1CCN(C2=Nc3cc(F)ccc3Cc3ccccc32)CC1
inactive: max response [1] 29% | Potency [2] | outcome [3] | Potency [4] | Potency [5]

C[C@]12CCC(=O)C=C1C=C[C@@H]1[C@@H]2CC[C@@]2(C)[C@H]1CC[C@@]21CCC(=O)O1
inactive: max response [1] 1.8% | Potency [2] | outcome [3] | Potency [4] | Potency [5]

COc1ccc(CN(CCN(C)C)c2ncccn2)cc1
inactive: max response [1] -8.37% | Potency [2] | outcome [3] | Potency [4] | Potency [5]

OC(C#CCN1CCCC1)(c1ccccc1)c1ccccc1
inactive: max response [1] -3.1% | Potency [2] | outcome [3] | Potency [4] | Potency [5]

O=C1c2cccc3c2[C@H](CCC3)CN1[C@@H]1CN2CCC1CC2
inactive: max response [1] -7.45% | Potency [2] | outcome [3] | Potency [4] | Potency [5]

CO[C@]12C[C@@H](COC(=O)c3cncc(Br)c3)CN(C)[C@@H]1Cc1cn(C)c3cccc2c13
inactive: max response [1] 10.7% | Potency [2] | outcome [3] | Potency [4] | Potency [5]

CCCCCCCCCCCCCC(=O)OC(C)C
inactive: max response [1] -3.41% | max response [7] -1.19% | outcome [8] | Potency [2] | outcome [3] | Potency [4] | Potency [5]

Cc1cc2c(OCC(CNC(C)(C)C)OC(=O)c3ccccc3)cccc2[nH]1 (stereo not given)
inactive: Potency [2] | outcome [3] | Potency [4] | Potency [6]

CC(C)=CCOc1ccc(/C=C/C(=O)c2ccc(OCC=C(C)C)cc2OCC(=O)O)cc1
inactive: max response [1] 2.6% | Potency [2] | outcome [3] | Potency [4] | Potency [5]

COc1ccc(C(Cl)=C(c2ccc(OC)cc2)c2ccc(OC)cc2)cc1
inactive: max response [1] 5.06% | max response [7] -29.7% | outcome [8] | Potency [2] | outcome [3] | Potency [4] | Potency [5]

O=C1C(=O)c2ccccc2C(O)=C1C1CCC(c2ccc(Cl)cc2)CC1 (stereo not given)
9.76e-05%: remaining parasite growth % (stronger effect = lower value) [9]
9.11%: parasite growth, % of DMSO control [12]
9.71%: parasite growth remaining, % of DMSO control (lower = more inhibition) [13]
1.19%: remaining proliferation (% of control), lower = more inhibition [11]
18.4%: parasite growth, % of control (lower = inhibition) [14]
3.7%: activity, percent of control [10]
inactive: Potency [2] | outcome [3] | Potency [4] | Potency [5]
5.96%: growth, % of control [15]

CCc1oc2ccccc2c1C(=O)c1cc(I)c(O)c(I)c1
inactive: max response [1] 0.665% | Potency [2] | outcome [3] | Potency [4] | Potency [5]

CCN(CC)CCOC(=O)C(Cc1cccc2ccccc12)CC1CCCO1 (stereo not given)
inactive: max response [1] 7.43% | Potency [2] | outcome [3] | Potency [4] | Potency [5]

CNCCCCOc1ccccc1Cc1ccccc1
65.9%: remaining parasite growth % (stronger effect = lower value) [9]
inactive: Potency [2] | outcome [3] | Potency [4] | Potency [5]
42.9%: remaining proliferation (% of control), lower = more inhibition [11]
active: Potency [1] 18.7 µM
31.1%: activity, percent of control [10]

CCO[C@@H]1O[C@H](C(COCc2ccccc2)OCc2ccccc2)[C@H](OCc2ccccc2)[C@H]1O (stereo not given in full)
inactive: max response [1] -9.56% | Potency [2] | outcome [3] | Potency [4] | Potency [5]

Cl/C(=C\n1cncn1)c1ccc(Cl)cc1Cl
inactive: max response [1] -6.68% | Potency [2] | outcome [3] | Potency [4] | Potency [5]

CN(C)CCOC(c1ccc(Cl)cc1)c1ccccn1 (stereo not given)
inactive: max response [1] 1.88% | Potency [2] | outcome [3] | Potency [4] | Potency [5]

O[C@@H](c1cc(C(F)(F)F)nc2c(C(F)(F)F)cccc12)[C@H]1CCCCN1
inactive: Potency [2] | outcome [3] | Potency [5]
active: Potency [1] 1.05 µM | Potency [4] 35.5 µM

Nc1nc(Cl)nc2c1ncn2[C@@H]1O[C@H](CO)[C@@H](O)[C@@H]1F
inactive: max response [1] 14.9% | Potency [2] | outcome [3] | Potency [4] | Potency [5]

c1ccc(-c2nc[nH]c2-c2ccccc2)cc1
inactive: max response [1] -4.96% | Potency [2] | outcome [3] | Potency [4] | Potency [5]

CC(=O)O[C@]1(C(C)=O)CC[C@H]2[C@@H]3C=C(Cl)C4=CC(=O)CC[C@]4(C)[C@H]3CC[C@@]21C
inactive: max response [1] -7.79% | Potency [2] | outcome [3] | Potency [4] | Potency [5]

COC(=O)C(c1ccccc1Cl)N1CCc2sccc2C1 (stereo not given)
inactive: max response [1] 14.8% | Potency [2] | outcome [3] | Potency [4] | Potency [5]

COc1cc(N)c(Cl)cc1C(=O)NC1CCN(Cc2ccccc2)CC1
inactive: max response [1] -0.971% | Potency [2] | outcome [3] | Potency [4] | Potency [5]

Oc1ccc(Cl)cc1Cc1cc(Cl)ccc1O
inactive: max response [1] 0.972% | outcome [8] | Potency [2] | outcome [3] | Potency [4] | Potency [5]

CCCCNc1ccc(C(=O)OCCOCCOCCOCCOCCOCCOCCOCCOCCOC)cc1
inactive: max response [1] -1.52% | Potency [2] | outcome [3] | Potency [4] | Potency [5]

C#C[C@]1(O)CC[C@H]2[C@@H]3CCc4cc(OC)ccc4[C@H]3CC[C@@]21C
inactive: max response [1] -2.6% | Potency [2] | outcome [3] | Potency [4] | Potency [5]
